The values that follow come from publication PMC11574364.

For this experiment, the target named is SLTM (Homo sapiens, UniProt Q9NWH9). Nature of the experiment: protein domain microarray probed with biotinylated miRNA; Domain array: 20 mM Tris-HCl pH 7.4, 200 mM KCl, 0.2 mM EDTA, 0.05% NP40, 2 ug/ul heparin, overnight 4 C. ORF array: PBS pH 7.0 with RNase inhibitor, 100 ng RNA; high values mean tight binding. The following applies: ssRNA.
SLTM, sequence (Q9NWH9 360-485): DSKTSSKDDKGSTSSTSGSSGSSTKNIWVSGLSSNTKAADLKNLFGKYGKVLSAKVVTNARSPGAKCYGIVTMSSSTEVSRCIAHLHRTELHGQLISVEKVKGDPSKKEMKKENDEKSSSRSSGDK

As to UGAGGUAGUAGGUUGUGUGGUU, the binding signal was 305 ± 14.8 fluorescence intensity.

In turn, UAGCUUAUCAGACUGAUGUUGA yielded a binding signal of 33.6 ± 0.863 fluorescence intensity. For CAGUGCAAUGAUGAAAGGGCAU, the binding signal came to 123 ± 2.81 fluorescence intensity. The value for UGAGGUAGUAGGUUGUAUGGUU was 141.8 ± 1.03 fluorescence intensity; that for UGAGGUAGUAGGUUGUAUAGUU was 57.9 ± 0.728 fluorescence intensity. The value for AGAGGUAGUAGGUUGCAUAGUU was 123 fluorescence intensity.
